PubChem BioAssay AID1159580 (chemical genetic matrix, 2015)
About 2,000 (36%) of roughly 5,500 compounds were called active. Another 18% or so got no clear call; they are omitted. Rule as the data show it: active = normalized growth mostly below about 0.91 (no sharp cut-off); inconclusive = no clear call, values can overlap the other calls; inactive = mostly above about 0.92. This is one part of the list.

Assay: chemical genetic growth profiling, strain panel (AID 1159580);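 also: tested at 20 µM; growth read once vehicle control cultures reached saturation at 30 °C; 1 = growth at the plate median or of vehicle wells; lower values mean less growth of the strain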
Details: S. cerevisiae deletion strains, growth OD
[1] = locus YHR030C, strain SLT2, hits give low values
[2] = locus YHR079C, strain IRE1, hits give low values
[3] = locus YJL095W, strain BCK1, hits give low values
[4] = locus YJR066W, strain TOR1, hits give low values
[5] = locus YLR113W, strain HOG1, hits give low values
[6] = locus YNL183C, strain NPR1, hits give low values
[7] = locus YOR231W, strain MKK1, hits give low values
[8] = locus YPL256C, strain CLN2, hits give low values

Measured: normalized growth

COc1cccc([C@]2(O)CCCC[C@H]2CN(C)C)c1
inactive: locus YAL021C, strain ccr4, hits give low values 0.964 | locus YAL026C, strain drs2, hits give low values 0.968 | locus YAL030W, strain snc1, hits give low values 0.947 | locus YBL061C, strain skt5, hits give low values 0.968 | locus YBR009C, strain hhf1, hits give low values 0.965 | locus YBR023C, strain chs3, hits give low values 0.977 | locus YBR171W, strain sec66, hits give low values 0.962 | locus YBR231C, strain swc5, hits give low values 0.99 | locus YBR279W, strain paf1, hits give low values 0.975 | locus YCL011C, strain gbp2, hits give low values 0.972 | locus YCL016C, strain dcc1, hits give low values 0.973 | locus YCL061C, strain MRC1, hits give low values 0.987 | locus YCL069W, strain vba3, hits give low values 0.967 | locus YCR088W, strain abp1, hits give low values 0.973 | locus YDL005C, strain med2, hits give low values 0.965 | locus YDL040C, strain nat1, hits give low values 0.978 | locus YDR001C, strain nth1, hits give low values 0.963 | locus YDR069C, strain doa4, hits give low values 0.958 | locus YDR137W, strain rgp1, hits give low values 0.942 | locus YDR159W, strain sac3, hits give low values 0.932 | locus YDR195W, strain ref2 0.956 | locus YDR297W, strain sur2, hits give low values 0.966 | locus YDR334W, strain swr1, hits give low values 0.928 | locus YDR335W, strain msn5, hits give low values 0.958 | locus YDR392W, strain spt3, hits give low values 0.973 | locus YEL003W, strain gim4, hits give low values 0.971 | locus YEL037C, strain rad23, hits give low values 0.982 | locus YEL061C, strain CIN8 (second series), hits give low values 0.968 | locus YER015W, strain faa2, hits give low values 0.973 | locus YER016W, strain bim1, hits give low values 0.978 | locus YER111C, strain swi4, hits give low values 0.974 | locus YER155C, strain BEM2 (second series), hits give low values 0.97 | locus YFR010W, strain ubp6, hits give low values 0.955 | locus YGL167C, strain pmr1, hits give low values 0.967 | locus YGL173C, strain kem1, hits give low values 0.952 | locus YGL227W, strain vid30, hits give low values 0.963 | locus YGL240W, strain doc1, hits give low values 0.947 | locus YGL253W, strain hxk2, hits give low values 0.988 | locus YHR013C, strain ard1, hits give low values 0.937 | locus YHR027C, strain rpn1, hits give low values 0.959 | [1] 0.969 | [2] 0.963 | locus YHR142W, strain chs7, hits give low values 0.951 | locus YJL092W, strain hpr5, hits give low values 0.982 | locus YJL095W, strain BCK1 (second series), hits give low values 0.962 | [3] 1.01 | locus YJL115W, strain asf1, hits give low values 0.956 | locus YJL129C, strain trk1, hits give low values 0.983 | locus YJL154C, strain vps35, hits give low values 0.959 | locus YJL164C, strain tpk1, hits give low values 0.981 | locus YJL166W, strain qcr8, hits give low values 0.968 | locus YJL187C, strain SWE1, hits give low values 0.973 | [4] 0.935 | locus YKL160W, strain elf1, hits give low values 0.981 | locus YKR026C, strain gcn3, hits give low values 0.977 | locus YKR091W, strain srl3, hits give low values 0.98 | locus YLL001W, strain dnm1, hits give low values 0.981 | locus YLL026W, hits give low values 0.949 | locus YLL041C, strain sdh2, hits give low values 0.971 | locus YLR027C, strain aat2, hits give low values 0.944 | [5] 0.981 | locus YLR221C, strain rsa3, hits give low values 0.971 | locus YLR258W, strain gsy2, hits give low values 0.971 | locus YLR262C, strain YPT6 (second series), hits give low values 0.962 | locus YLR320W, strain mms22, hits give low values 0.964 | locus YLR342W, strain FKS1, hits give low values 0.99 | locus YLR357W, strain rsc2, hits give low values 0.997 | locus YLR370C, strain arc18, hits give low values 0.974 | locus YLR384C, strain iki3, hits give low values 0.974 | locus YML120C, strain ndi1, hits give low values 0.979 | locus YMR058W, strain fet3, hits give low values 0.978 | locus YMR125W, strain sto1, hits give low values 0.963 | locus YMR129W, hits give low values 0.987 | locus YMR205C, strain PFK2, hits give low values 0.961 | locus YMR231W, strain pep5, hits give low values 0.967 | locus YNL071W, strain lat1, hits give low values 0.98 | [6] 0.941 | locus YNL209W, strain ssb2, hits give low values 0.966 | locus YNL248C, strain rpa49, hits give low values 0.989 | locus YNL322C, strain KRE1 (second series), hits give low values 0.97 | locus YNR049C, strain mso1, hits give low values 0.969 | locus YOR001W, strain rrp6, hits give low values 0.968 | locus YOR070C, strain gyp1, hits give low values 0.978 | locus YOR080W, strain dia2, hits give low values 0.969 | locus YOR083W, strain WHI5, hits give low values 0.968 | locus YOR106W, strain vam3, hits give low values 0.969 | [7] 0.96 | locus YOR265W, strain rbl2, hits give low values 0.978 | locus YOR270C, strain vph1, hits give low values 0.945 | locus YOR290C, strain snf2, hits give low values 0.966 | locus YPL051W, strain arl3, hits give low values 0.987 | locus YPL078C, strain atp4, hits give low values 0.968 | locus YPL106C, strain sse1, hits give low values 0.916 | locus YPL240C, strain hsp82, hits give low values 0.974 | [8] 0.978

N#C/C(=C\c1ccccc1Sc1ccc(Cl)cc1)S(=O)(=O)c1ccccn1
inactive: locus YAR019C, strain CDC15, hits give low values 0.972 | locus YBL105C, strain PKC1, hits give low values 0.968 | locus YBR135W, strain CKS1, hits give low values 0.957 | locus YBR136W, strain MEC1, hits give low values 0.966 | locus YBR160W, strain CDC28, hits give low values 0.973 | locus YDL017W, strain CDC7, hits give low values 0.982 | locus YDL028C, strain MPS1, hits give low values 0.971 | locus YDL101C, strain DUN1, hits give low values 0.963 | locus YDL108W, strain KIN28, hits give low values 0.962 | locus YDL132W, strain cdc53, hits give low values 0.959 | locus YDL214C, strain PRR2, hits give low values 0.901 | locus YDR052C, strain DBF4, hits give low values 0.98 | locus YDR054C, strain cdc34, hits give low values 0.969 | locus YDR226W, strain ADK1, hits give low values 0.968 | locus YDR477W, strain SNF1, hits give low values 0.873 | locus YER123W, strain YCK3, hits give low values 0.88 | locus YER133W, strain GLC7, hits give low values 0.909 | locus YFL009W, strain cdc4, hits give low values 0.967 | locus YFL029C, strain CAK1, hits give low values 0.968 | locus YFR003C, strain YPI1, hits give low values 0.97 | locus YFR019W, strain FAB1, hits give low values 0.926 | locus YFR028C, strain CDC14, hits give low values 0.962 | locus YGR040W, strain KSS1, hits give low values 0.871 | locus YGR052W, strain FMP48, hits give low values 0.883 | locus YGR092W, strain DBF2, hits give low values 0.772 | [1] 0.858 | [2] 0.956 | locus YHR082C, strain KSP1, hits give low values 0.939 | locus YHR205W, strain SCH9, hits give low values 0.872 | locus YIL147C, strain SLN1, hits give low values 0.97 | [3] 0.875 | locus YJL128C, strain PBS2, hits give low values 0.925 | locus YJL157C, strain FAR1, hits give low values 0.897 | locus YJR016C, strain ILV3, hits give low values 0.971 | locus YJR066W, strain TOR1 (second series), hits give low values 0.883 | [4] 0.938 | locus YKL048C, strain ELM1, hits give low values 0.852 | locus YKL067W, strain YNK1, hits give low values 0.9 | locus YKL101W, strain HSL1, hits give low values 0.875 | locus YKL193C, strain SDS22, hits give low values 0.961 | locus YKL203C, strain TOR2, hits give low values 0.936 | locus YLR133W, strain CKI1, hits give low values 0.889 | locus YLR403W, strain SFP1, hits give low values 0.802 | locus YML070W, strain DAK1, hits give low values 0.886 | locus YMR001C, strain CDC5, hits give low values 0.964 | locus YMR205C, strain PFK2 (second series), hits give low values 0.908 | locus YMR277W, strain FCP1, hits give low values 0.963 | locus YNL006W, strain LST8, hits give low values 0.959 | locus YNL020C, strain ARK1, hits give low values 0.891 | locus YNL161W, strain CBK1, hits give low values 0.968 | [6] 0.934 | locus YNL207W, strain RIO2, hits give low values 0.968 | locus YNL222W, strain SSU72, hits give low values 0.959 | locus YNL307C, strain MCK1 (second series), hits give low values 0.877 | locus YOL078W, strain AVO1, hits give low values 0.955 | locus YOL136C, strain PFK27, hits give low values 0.846 | locus YOR061W, strain CKA2, hits give low values 0.851 | locus YOR119C, strain RIO1, hits give low values 0.939 | [7] 0.893 | locus YOR329C, strain SCD5, hits give low values 0.969 | locus YPL031C, strain PHO85, hits give low values 0.868 | locus YPL153C, strain RAD53, hits give low values 0.904 | locus YPL204W, strain HRR25, hits give low values 0.83 | locus YPL209C, strain IPL1, hits give low values 0.968 | [8] 0.926 | locus YPR025C, strain CCL1, hits give low values 0.961 | locus YPR106W, strain ISR1, hits give low values 0.973 | locus YPR111W, strain DBF20, hits give low values 0.942 | strain NNK1, hits give low values 0.964 | strain TSCII, hits give low values 0.956
active: [5] 0.821
